From PubChem BioAssay (NCATS)
Inconclusive results are not listed. A number with no mark means an inactive call. Activity calls are given as the source filed them. The call rests on the fitted dose curve; in most records, active means well fitted inhibition curve with a large enough effect; inconclusive means small, poorly fitted or top-dose-only effect; inactive means no such curve, though single readings can be large or run the other way.

assay: Primary qHTS for small molecule stabilizers of the endoplasmic reticulum resident proteome: Secreted ER Calcium Modulated Protein (SERCaMP) assay (AID 1508630); conditions: SH-SY5Y GLuc-SERCaMP (Gaussia luciferase released on ER calcium loss) secretion, thapsigargin, luminescence; series mostly up to 38.4 µM; activity change, negative = inhibition: at the top concentration
Source text: Assay Provider: Brandon K. Harvey Ph.D.
National Institute on Drug Abuse, National Institutes of Health, Baltimore, MD
Endoplasmic reticulum (ER) dysregulation is associated with human pathologies including neurodegenerative, cardiovascular, muscular, and diabetic conditions. Maintenance of ER calcium is critical for functions of the ER and its depletion can lead to loss of ER resident proteins, in a process termed exodosis. Therapeutic compounds capable of attenuating the redistribution of ER proteins under pathological conditions may slow or stop disease progression. To identify such compounds, we performed a quantitative high-throughput screen (qHTS) using the SERCaMP assay, which monitors secretion of ER resident proteins triggered by calcium depletion.
SERCaMP was initially developed as a reporter of ER calcium homeostasis using a Gaussia luciferase with a modified signal peptide and carboxy-terminus (GLuc-SERCaMP), modifications that confer secretion of the reporter in response to ER calcium depletion (Henderson et al., 2014). The assay was used to screen 9,501 compounds, including a collection of drugs approved by the FDA (US), EMA (EU), NHI (Japan), and HC (Canada) regulatory agencies (Huang et al., 2011). Since the SERCaMP reporter reflects the exodosis phenomenon (Trychta et al., 2018a), compounds identified in the screen have the potential to prevent exodosis by different mechanisms such as stabilizing ER calcium or augmenting ERS retrieval.
1. Henderson, M.J., Wires, E.S., Trychta, K.A., Richie, C.T., and Harvey, B.K. (2014). SERCaMP: a carboxy-terminal protein modification that enables monitoring of ER calcium homeostasis. Mol Biol Cell 25, 2828-2839.
2. Huang, R., Southall, N., Wang, Y., Yasgar, A., Shinn, P., Jadhav, A., Nguyen, D.T., and Austin, C.P. (2011). The NCGC pharmaceutical collection: a comprehensive resource of clinically approved drugs enabling repurposing and chemical genomics. Sci Transl Med 3, 80ps16.
3. Trychta, K.A., Back, S., Henderson, M.J., and Harvey, B.K. (2018a). KDEL Receptors Are Differentially Regulated to Maintain the ER Proteome under Calcium Deficiency. Cell Rep 25, 1829-1840 e1826.
SEQUENCE No. (1, 2, 3, etc.); […] (e.g., Cells, Incubation, Reagent, etc.); VALUE and DESCRIPTION.
1; Reagent; 5 uL; 1000 SH-SY5Y cells per wells
3; Compound; 23 nL; Control inhibitor / compound library
5; Reagent; 100 nM; Thapsigargin
7; Reagent; 1 uL; 0.5x coelenterazine
8; Detection; Luminescence; ViewLux imaging system
NOTES (numbers refer to sequence above)
1; SH-SY5Y human neuroblastoma cells stably expressing GLuc-SERCaMP (SH-SY5Y-GLuc-ASARTDL) cells were seeded in 1,536 well white tissue culture treated plates (Corning, Cat# 7464) in DMEM-high glucose-sodium pyruvate (ThermoFisher Scientific, Cat #10569) supplemented with 10% bovine growth serum (Hyclone), 10 U/ml penicillin (Gibco), 10 ug/ml streptomycin (Gibco), and 20 mM HEPES.
2; Assay plates were incubated for 5 hour at 37C in a humidified incubator containing 5% CO2.
3; qHTS libraries (23 nl, final concentrations of 1.53 uM, 7.67 uM, 38.3 uM) or controls (neutral control: DMSO, positive control: dantrolene) were added using a Kalypsis pin-tool Robotic System equipped with 1536 pinheads.
4; Cells were then incubated for 16 hours at 37C, 5% CO2.
5; Thapsigargin was added at 100 nM to deplete ER calcium stores.
6; Cells were incubated for 4 hour (37 °C, 5% CO2)
7; Gaussia luciferase in the medium was measured by adding 1 ul of 0.5x coelenterazine (final concentration 0.07x) prepared in Gaussia Luciferase Glow Assay Buffer (Pierce), without addition of the Cell Lysis Buffer Reagent.
8; Luminescence was measured using a ViewLux […] CCD imaging system (Perkin Elmer) equipped with clear filters. […] The same controls were also used for the calculation of the Z' factor, a measure of assay quality control, as previously described (Zhang et al., 1999). […]
On the % scale 0 is the no-effect control and ±100 the full control effect.

SMILES	activity change, negative = inhibition	outcome
O=C(O)Cc1nn(Cc2ccc(Br)cc2F)c(=O)c2ccccc12	-16.8%	–
Nc1ccc(N=Nc2ccccc2)c(N)n1	–	inactive
N[C@H](CC(=O)O)C(=O)O	–	inactive
N#Cc1ccc2c(c1)N(CCCN1CCC(O)CC1)c1ccccc1S2	3.14%	–
NC(=O)c1ccc[n+]([C@@H]2O[C@H](COP(=O)([O-])OP(=O)(O)OC[C@H]3O[C@@H](n4cnc5c(N)ncnc54)[C@H](O)[C@@H]3O)[C@@H](O)[C@H]2O)c1	-13.2% [at 13 µM]	–
CCC(C)[C@@H](N)C(=O)O (stereo not given in full)	-4.82%	–
COc1ccc2nc(NC(=O)Nc3ccccc3)sc2c1	42.6%	–
CCCCC[C@H](O)/C=C/[C@H]1[C@H](O)CC(=O)[C@@H]1CCCCCCC(=O)O	-7.33% [at 3.88 µM]	–
CN(C)CCCSc1ccccc1NC(=O)/C=C/c1ccccc1	-28.9%	–
CC/C=C\C/C=C\C/C=C\C/C=C\C/C=C\C/C=C\CCC(=O)O	–	inactive
Oc1ccc(/C=C/c2cc(O)cc(O)c2)cc1	–	inactive
CNC(=O)[C@H](Cc1c[nH]c2ccccc12)NC(=O)[C@@H](CC(=O)NO)CC(C)C	-12.2%	–
O=C(O)CCC/C=C\C[C@@H]1[C@@H](/C=C/[C@@H](O)COc2cccc(Cl)c2)[C@H](O)C[C@@H]1O	-16.6% [at 3.88 µM]	–
O=C(O)Cc1cc(I)c(Oc2ccc(O)c(I)c2)c(I)c1	–	inactive
O=C(O)c1ccc(NC2OC[C@@H](O)[C@H](O)[C@H]2O)cc1 (stereo not given in full)	-7.5%	–
NC[C@H]1O[C@H](O[C@H]2[C@H](O)[C@@H](O[C@H]3O[C@H](CO)[C@@H](O)[C@H](N)[C@H]3O)[C@H](N)C[C@@H]2N)[C@H](N)C[C@@H]1O	-16.6%	–
CC/C=C\C/C=C\C/C=C\CCCCCCCC(=O)O	-26.6% [at 3.88 µM]	–
O=C1CCC(c2ccccc2)(C2CCN(Cc3ccccc3)CC2)C(=O)N1 (stereo not given)	-10.3%	–
COc1cc(C)c(/C=C/C(C)=C/C=C/C(C)=C/C(=O)O)c(C)c1C	-7.72%	–
CC(=O)Oc1cccc2c1C(=O)c1c(OC(C)=O)cc(C(=O)O)cc1C2=O	-8.25%	–
